# ± gives the standard deviation of the averaged measurements. In all, about 1,600 compounds were measured (“normalized intracellular growth (luminescence, IQM-normalized) in RAW264.7 macrophages”: median about 1, lowest 2% from about 0.43 on). The sample as a whole holds a higher share of the lowest values than the screen did.
# Tested on: Salmonella enterica serovar Typhimurium SL1344
# Test: normalized intracellular growth (luminescence, IQM-normalized) in RAW264.7 macrophages (fraction of plate interquartile mean); higher = more bacterial growth (less inhibition)
# Conditions: 10 µM
compound,measurement,setting,value
CC(=O)[O][Hg][c]1ccccc1,normalized intracellular growth,time point: T3 (3 h),0.575 ± 0.093
same,normalized intracellular growth,time point: Tfinal (~6 h),0.336 ± 0.15
CC[C@H]1[C@@H]2C[C@H]3[C@@H]4N(C)c5ccccc5[C@]45C[C@@H]([C@@H]2[C@H]5O)N3[C@@H]1O,normalized intracellular growth,time point: T3 (3 h),1.07 ± 0.066
same,normalized intracellular growth,time point: Tfinal (~6 h),0.799 ± 0.035
CC[C@@H](c1cccc(O)c1)[C@@H](C)CN(C)C,normalized intracellular growth,time point: T3 (3 h),1.09 ± 0.081
same,normalized intracellular growth,time point: Tfinal (~6 h),0.708 ± 0.38
O=C([O-])Cc1ccccc1.[Na+],normalized intracellular growth,time point: T3 (3 h),1.15 ± 0.043
same,normalized intracellular growth,time point: Tfinal (~6 h),0.699 ± 0.11
C=C/C=C\CC1=C(C)[C@@H](OC(=O)[C@@H]2[C@@H](/C=C(\C)C(=O)OC)C2(C)C)CC1=O.C=C/C=C\CC1=C(C)[C@@H](OC(=O)[C@@H]2[C@@H](C=C(C)C)C2(C)C)CC1=O,normalized intracellular growth,time point: T3 (3 h),1.01 ± 0.014
same,normalized intracellular growth,time point: Tfinal (~6 h),0.938 ± 0.13
O=[N+]([O-])OCC(CO[N+](=O)[O-])O[N+](=O)[O-],normalized intracellular growth,time point: T3 (3 h),1.01 ± 0.044
same,normalized intracellular growth,time point: Tfinal (~6 h),0.68 ± 0.22
N=C1NC(=O)N2CC12 (stereo not given),normalized intracellular growth,time point: T3 (3 h),1.051 ± 0.0073
same,normalized intracellular growth,time point: Tfinal (~6 h),0.853 ± 0.12
Oc1ccc(Cl)cc1,normalized intracellular growth,time point: T3 (3 h),1.02 ± 0.017
same,normalized intracellular growth,time point: Tfinal (~6 h),1.13 ± 0.023
CCn1cc(C(=O)O)c(=O)c2cc3c(cc21)OCO3,normalized intracellular growth,time point: T3 (3 h),0.923 ± 0.032
same,normalized intracellular growth,time point: Tfinal (~6 h),0.192 ± 0.011
CC(O)CN1CCN(CC(=O)[O-])CCN(CC(=O)[O-])CCN(CC(=O)[O-])CC1.[Gd+3] (stereo not given),normalized intracellular growth,time point: T3 (3 h),0.946 ± 0.083
same,normalized intracellular growth,time point: Tfinal (~6 h),1.23 ± 0.098
Oc1cc(Cl)ccc1Oc1ccc(Cl)cc1Cl,normalized intracellular growth,time point: T3 (3 h),0.343 ± 0.083
same,normalized intracellular growth,time point: Tfinal (~6 h),0.256 ± 0.12
CCN1C[C@]2(COC)[C@H](O)C[C@H](OC)[C@@]34[C@@H]5C[C@@]6(O)[C@H](OC(=O)c7ccccc7)[C@@H]5[C@@](OC(C)=O)([C@@H]([C@H](OC)[C@H]23)[C@@H]14)[C@@H](O)[C@@H]6OC,normalized intracellular growth,time point: T3 (3 h),0.971 ± 0.025
same,normalized intracellular growth,time point: Tfinal (~6 h),0.837 ± 0.045
C#CC(C)(O)CC (stereo not given),normalized intracellular growth,time point: T3 (3 h),0.971 ± 0.038
same,normalized intracellular growth,time point: Tfinal (~6 h),0.758 ± 0.24
CN1C[C@H](C(=O)N[C@]2(C)O[C@@]3(O)[C@@H]4CCCN4C(=O)[C@H](Cc4ccccc4)N3C2=O)C=C2c3cccc4[nH]cc(c34)C[C@H]21,normalized intracellular growth,time point: T3 (3 h),1.03 ± 0.02
same,normalized intracellular growth,time point: Tfinal (~6 h),0.769 ± 0.38
C[CH2][Hg][S]c1ccccc1C(=O)[O-].[Na+],normalized intracellular growth,time point: T3 (3 h),0.4 ± 0.083
same,normalized intracellular growth,time point: Tfinal (~6 h),0.819 ± 0.26
CC[C@@H](C(=O)[C@@H](C)[C@@H](O)[C@H](C)[C@@H]1O[C@@H]([C@@H](CC)C(=O)O)CC[C@@H]1C)[C@H]1O[C@]2(C=C[C@@H](O)[C@]3(CC[C@@](C)([C@H]4CC[C@](O)(CC)[C@H](C)O4)O3)O2)[C@H](C)C[C@@H]1C,normalized intracellular growth,time point: T3 (3 h),1.06 ± 0.083
same,normalized intracellular growth,time point: Tfinal (~6 h),0.73 ± 0.13
OC[C@@H](O)[C@H]1O[C@@H]2O[C@H](C(Cl)(Cl)Cl)O[C@@H]2[C@H]1O,normalized intracellular growth,time point: T3 (3 h),1.01 ± 0.039
same,normalized intracellular growth,time point: Tfinal (~6 h),1.07 ± 0.077
CC([C@H](O)c1ccccc1)N(C)C (stereo not given in full),normalized intracellular growth,time point: T3 (3 h),0.977 ± 0.096
same,normalized intracellular growth,time point: Tfinal (~6 h),1.08 ± 0.12
CCCCOC(=O)c1ccccc1C(=O)OCCCC,normalized intracellular growth,time point: T3 (3 h),1.029 ± 0.01
same,normalized intracellular growth,time point: Tfinal (~6 h),1.11 ± 0.15
Oc1ccc(Cl)cc1Cc1cc(Cl)ccc1O,normalized intracellular growth,time point: T3 (3 h),1.03 ± 0.02
same,normalized intracellular growth,time point: Tfinal (~6 h),0.859 ± 0.13
